In PubChem BioAssay AID624483 (NMMLSC, 2012):
Among all 360,000 compounds or so, about 11,000 (3.1%) were called active. About 2% were inconclusive and are not listed. This is one part of a sample in which actives are shown more often than they occur. Cut-off read from the data, not from the text of the source: active = fluorescence intensity above about 16000; inconclusive = no clear call, values can overlap the other calls; inactive = below that.

Assay: counter-screen for toxin protease inhibitors: compound fluorescence, primary screen, artefact control for toxin protease inhibitor project, biochemical, multiplex microsphere, HTS (AID 624483)
Conditions: compound autofluorescence counterscreen, microsphere flow cytometry; hits give high values

SMILES | fluorescence intensity
CCOC(=O)c1cc2cc(OC)ccc2n1C1CCN(C)CC1 | 5150 (inactive)
CC(=O)Nc1cccc(-c2ccnc3c2CC(C)(C(=O)NCc2ccccc2)O3)c1 (stereo unspecified) | 3920 (inactive)
CC(C)OC(=O)C(C#N)c1nc2ccccc2nc1N1CCN(Cc2ccccc2)CC1 (stereo unspecified) | 2960 (inactive)
O=C(NCCc1ccccn1)c1cccnc1Oc1ccc(Cl)cc1 | 5560 (inactive)
O=S(=O)(NC1CCCCC1N1CCC(O)CC1)c1ccc(Cl)cc1 (stereo unspecified) | 38100 (active)
COC(=O)c1ccc(CSc2nc3cc(Cl)ccc3o2)cc1 | 22300 (active)
COC(=O)[C@@]1(Cc2ccc(F)cc2)[C@H]2c3cc(C(=O)N4CCCC4)n(Cc4ccc(OC(F)(F)F)cc4)c3C[C@H]2CN1C(=O)c1ccccc1 | 4360 (inactive)
CN(C)c1ccc(C(CC(=O)O)C(=O)O)cc1 (stereo unspecified) | 1950 (inactive)
Cc1cc(C)nc(NNC2=CC(=O)CC(C)(C)C2)n1 | 2520 (inactive)
CNC[C@H]1OCc2cnnn2CCCC(=O)N([C@H](C)CO)C[C@@H]1C | 4160 (inactive)
CCOC(=O)Nc1ccc2c(c1)N(C(=O)CCN1CCN(CCO)CC1)c1ccccc1CC2 | 5290 (inactive)
COc1nc(Oc2ccc(=O)n(C)n2)nc(N(C)C)n1 | 2790 (inactive)
Cc1ccc(C(c2nnnn2CS(=O)(=O)c2ccc(C)cc2)N2CCC(C)CC2)cc1 (stereo unspecified) | 4360 (inactive)
COc1cccc(-c2nc3nc(C)cc(C)n3c2NC2CCCCC2)c1 | 7480 (inactive)
Cc1occc1C(=O)N/N=C/c1ccc(-c2cccc([N+](=O)[O-])c2)o1 | 6020 (inactive)
COc1cc(C2C3C(=O)N(c4ccccc4)C(=O)C3ON2c2ccccc2)ccc1O (stereo unspecified) | 3690 (inactive)
Nc1nc2c(Br)ccc(Br)c2cc1C(=O)NCCc1ccccc1 | 6050 (inactive)
Cc1c(C(=O)Nc2ccccn2)oc2ccc(Br)cc12 | 5620 (inactive)
O=C(COc1ccc2c(C(F)(F)F)cc(=O)oc2c1)Nc1ccc2c(c1)OCCO2 | 23100 (active)
COc1ccc(-n2c(C)cc(C(=O)CSc3nnc(-c4cccs4)o3)c2C)cc1 | 18900 (active)
CCCCn1nnnc1C(c1ccccc1)N1CCN(c2ccccc2OC)CC1 (stereo unspecified) | 4370 (inactive)
O=C(Oc1ccccc1)c1ccc2nccnc2c1 | 16700 (active)
CCn1c(Cc2cccs2)nnc1SCC(=O)c1ccc(C)cc1 | 23000 (active)

SMILES | fluorescence intensity
CC(=O)/C(=N\Nc1ccc(Cl)cc1Cl)Sc1cccc2cccnc12 | 7970 (inactive)
CCOC(=O)Nc1ccc2c(c1)N(C(=O)CN1CCN3CCCC3C1)c1ccccc1CC2 (stereo unspecified) | 18500 (active)
Nc1nc(SCCOc2ccccc2)n[nH]1 | 6950 (inactive)
CCOC(=O)N1CCN(C(=O)c2cn(C)c3ccc(S(=O)(=O)N4CCCC4)cc3c2=O)CC1 | 19900 (active)
COc1ccc(S(=O)(=O)NC(=O)C2(C)CCN2C(=O)COc2ccc(Cl)cc2)cc1 (stereo unspecified) | 3840 (inactive)
CC(=O)Nc1c2c(nn1-c1cccc(C)c1)CSC2 | 5830 (inactive)
Cc1nc2c(OCc3cccc(Cl)c3)cccn2c1N(C)CC1CC1 | 3860 (inactive)
COc1ccccc1NC(=O)CSc1nc2sc3c(c2c(=O)n1-c1ccccc1)CCN(C)C3 | 7290 (inactive)
Cc1ccc(C)c(S(=O)(=O)N2CCN(c3ncnc4sccc34)CC2)c1 | 3890 (inactive)
COCCn1c(SCc2nc3cc(OC)c(OC)cc3c(=O)[nH]2)nnc1-c1ccncc1 | 3550 (inactive)
Cc1ccccc1C1CC(c2cccs2)=NN1S(C)(=O)=O (stereo unspecified) | 6430 (inactive)
Cc1cc(C)cc(NC(=O)CSCc2cnn(-c3ccccc3)c2-n2cccc2)c1 | 3720 (inactive)
FC(F)(F)Oc1ccccc1C(c1nnnn1C1CCCCC1)N1CCN(C/C=C/c2ccccc2)CC1 (stereo unspecified) | 4590 (inactive)
Cc1c(C)c2c(OCC(=O)N[C@@H](C(=O)O)c3ccccc3)cc3c(c2oc1=O)CCC(C)(C)O3 | 6410 (inactive)
CCOC(=O)c1cnc(SCC(=O)NCc2ccco2)nc1N | 9800 (inactive)
Cn1c(NC(=O)c2ccco2)c(-c2ccccc2Cl)c(=O)c2ccccc21 | 5600 (inactive)
CCC(c1nnnn1-c1ccc2c(c1)OCCO2)N1CCN(c2ccc(C(F)(F)F)cn2)CC1 (stereo unspecified) | 5170 (inactive)
COc1ccc(Nc2ccc3ccccc3c2)cc1 | 3980 (inactive)
CC(NCCc1ccc(S(N)(=O)=O)cc1)C(=O)NCc1ccccc1 (stereo unspecified) | 3370 (inactive)
N#C/C=C/N1CCN(Cc2ccc3c(c2)OCO3)CC1 | 3600 (inactive)
O=C(Nc1nnc([C@H]2C[C@H](O)[C@@H](CO)O2)s1)c1cccc(Cl)c1 | 3090 (inactive)
C=CCc1cccc2cc(C(=O)N3CCN(C(=O)OCC)CC3)c(=O)oc12 | 19200 (active)
Cc1ccccc1CCN(CC(=O)NC1CCCCC1)C(=O)c1csnn1 | 4280 (inactive)

SMILES | fluorescence intensity
COc1ccc(Cl)cc1NC(=O)CN(C)C(=O)c1ccc2n[nH]nc2c1 | 7700 (inactive)
O=C1OC(OC(=O)c2ccccc2Br)C(N2CCOCC2)=C1Cl (stereo unspecified) | 6700 (inactive)
COc1cc(C(=O)NCc2ccc3c(c2)cc(C)n3C)cc(OC)c1OC | 3720 (inactive)
c1ccc2c(CNn3cnnc3)cccc2c1 | 2660 (inactive)
Cc1ccc(S(=O)(=O)Nc2ccc3ncccc3c2)cc1 | 22700 (active)
CCCN1Cc2cccc(C(=O)Nc3ccc(S(=O)(=O)N4CCCCCC4)cc3)c2C1=O | 10600 (inactive)
Cc1cccc(C)c1Cn1c(C)c(C(=O)NCc2cccc(Cl)c2)sc1=O | 4280 (inactive)
CS(=O)(=O)c1cccc(-c2ccc3nncn3c2)c1 | 3880 (inactive)
Cc1nc2ccc(NC(=O)C(F)(F)F)cc2o1 | 21700 (active)
O=[N+]([O-])c1ccc(CN2CC(N3CC=CC3)CS2(=O)=O)cc1 (stereo unspecified) | 6550 (inactive)
O=C(O)c1ccc(F)c(S(=O)(=O)Nc2ccccc2)c1 | 9990 (inactive)
CCC(=NCCCO)c1c(O)n(-c2ccc(OC)cc2)c(=O)[nH]c1=O | 3280 (inactive)
COc1ccccc1-n1ccnc1SCC(=O)NC(C)(C)C | 3990 (inactive)
Cc1cccc(C)c1-n1nnnc1C(CCc1ccccc1)N1CCN(C/C=C/c2ccccc2)CC1 (stereo unspecified) | 5940 (inactive)
Cc1ccnc(SCCn2c(Br)nc3c2c(=O)[nH]c(=O)n3C)n1 | 2110 (inactive)
CCc1ccc(-c2nnn(Cc3nc4ccccc4s3)n2)cc1 | 22800 (active)
COC(=O)c1ccccc1NC(=O)C1CC(=O)N(c2ccc(OC)cc2)C1 (stereo unspecified) | 3990 (inactive)
O=C(N1CCCC1)C12CC3CC(C1)CC(C(=O)N1CCCC1)(C3)C2 | 2410 (inactive)
O=C1NC[C@H](CCCCN2C[C@H](Cc3ccc(O)cc3)N(CC3CCCCC3)C(=O)C2=O)N(CCc2ccccc2)C1=O | 4980 (inactive)
CC(C)C1Cc2[nH][nH]c(=O)c2C(c2ccc(Cl)cc2)O1 (stereo unspecified) | 5700 (inactive)
CC(C)NC(=O)C(=O)NCCN1CCN(S(=O)(=O)c2ccc(Cl)cc2)CC1 | 10600 (inactive)
OCCNc1nc(Nc2ccc(Cl)c(Cl)c2)nc2ccccc12 | 3890 (inactive)
COc1ccc(C2OCC3(CO2)SC(=O)NC3=O)cc1OC (stereo unspecified) | 2510 (inactive)

SMILES | fluorescence intensity
COC(=O)c1ccc2nc(C3CCCCC3)c(Cc3cccc(F)c3)n2c1 | 4850 (inactive)
CCn1c(=O)cc(SCC(=O)NCCC2=CCCCC2)c2ccccc21 | 2540 (inactive)
COc1ccc(NC(=S)N2CCc3cc(OC)c(OC)cc3C2)cc1 | 5760 (inactive)
COc1ccc(/C=C2/CCCc3ccccc3C2=O)cc1 | 3030 (inactive)
O=C(NCCCN1CCCCC1)C1CC(=O)N(CCc2ccccc2)C1 (stereo unspecified) | 5320 (inactive)
CC1(C)C(C=C(Cl)Cl)C1C(=O)NC(O)C(=O)c1ccccc1 (stereo unspecified) | 3770 (inactive)
Nc1nnnn1/N=C/c1cccs1 | 21800 (active)
O=C(NCCC(=O)N1O[C@@H]2C=C[C@H]1C2)OCC1c2ccccc2-c2ccccc21 | 3360 (inactive)
CCOC(=O)c1nnn(-c2nonc2-n2cccc2)c1CN1CCOCC1 | 10800 (inactive)
Cc1cc(C)cc(NS(=O)(=O)Cc2ccccc2)c1 | 3320 (inactive)
C/C(=N/NC(=O)c1ccn(C)n1)c1ccncc1 | 4250 (inactive)
CC(C)CC(NC(=O)C1CCCN1C(=O)[C@@H](C)NC(=O)OCc1ccccc1)C(=O)NCC(N)=O (stereo partly specified) | 3990 (inactive)
O=C(Nc1ccc(S(=O)(=O)N2CCOCC2)cc1)c1ccc2ncsc2c1 | 4800 (inactive)
O=C(O)c1cc(S(=O)(=O)NC2CCCc3ccccc32)ccc1O (stereo unspecified) | 3070 (inactive)
Cn1c(=O)cc(OCCCC(=O)N2CCN(c3ccccn3)CC2)c2ccccc21 | 19100 (active)
CCc1ccccc1NC(=O)CN1CCN(C(=O)c2cc(C3CC3)nn2-c2ccccc2)CC1 | 3950 (inactive)
COCCn1nnnc1CN1CCC(NC(=O)Nc2cccc(OC)c2)CC1 | 24600 (active)
CCOc1ccc(S(=O)(=O)n2ccnc2)c2ccccc12 | 5760 (inactive)
Cc1cc(C)c(S(=O)(=O)NN=C2c3ccccc3[C@H]3Cc4csc[n+]4[C@@H]23)c(C)c1 | 5040 (inactive)
CCN(C(=O)CSc1nc(N)cc(=O)[nH]1)C1CCS(=O)(=O)C1 (stereo unspecified) | 3860 (inactive)
COc1ccc(CCNC(=O)C2CCCN(S(=O)(=O)c3ccc(OC)cc3)C2)cc1 (stereo unspecified) | 5700 (inactive)
CCOC(=O)CSc1nc2c(sc(=S)n2CCc2ccccc2)c(=O)n1Cc1ccco1 | 16400 (active)
